Data published in the supplement of paper PMC10849652.
Targets with a hit are over-represented here; the source holds about 7,900 in all. About 0.6% of all pairs of compound and target were hits.

Tests used:
Assay in all cases: log2 fold change, soluble protein after heating vs DMSO (PISA); higher = thermal stabilisation; K562 cells, 10 uM, 30 min; active = over 0.2 and 3.5 SD of the protein, either way, in both replicates (recomputed)
[1] = compound: CC1=C(C=C(C=C1)NC(=O)C2=CC(=CC=C2)C(C)(C)C#N)NC3=CC4=C(C=C3)N=CN(C4=O)C
Procedure, shortened: (§1)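 Soluble protein was defined as the supernatant after 21,000xg for 90 min. It came from K562 cells at 2×10^6 cells/mL given 10 μM compound for 30 min, heated in aliquots for 3 min across 48°C-58°C, pooled, and extracted in PBS with 0.5% NP-40 at 4°C, and was quantified by TMTpro 16plex LC-MS/MS with equalised channel sums. Thermal stability against control samples, from duplicates, is reported as log2 fold change.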

[2] = compound: CC1=C(C=C(C=C1)NC(=O)C2=CC(=CC=C2)N(C)C)NC(=O)C3=CC=C(C=C3)O
Procedure, shortened: as §1

[3] = compound: CC1=CC=C(C=C1)SC2=C3C=C(SC3=CN=C2)C(=O)N
Procedure, shortened: as §1

[4] = compound: CC1=NC(=CC=C1)C2=C(N=C(N2)C(C)(C)C)C3=CC4=NC=CN=C4C=C3
Procedure, shortened: as §1

[5] = compound: CCCCN(Cc1ccc(C(=O)NO)cc1)C(=O)Nc1ccccc1 [Nexturastat A]
Procedure, shortened: as §1

[6] = compound: CCCS(=O)(=O)Nc1ccc(F)c(C(=O)c2c[nH]c3ncc(-c4ccc(Cl)cc4)cc23)c1F [vemurafenib]
Procedure, shortened: as §1

[7] = compound: CCCS(=O)(=O)Nc1ccc(F)c(C(=O)c2c[nH]c3ncc(Cl)cc23)c1F
Procedure, shortened: as §1

[8] = compound: CCCc1cc(C)[nH]c(=O)c1CNC(=O)c1cc(-c2ccnc(N3CCN(C)CC3)c2)cc2c1cnn2C(C)C
Procedure, shortened: as §1

[9] = compound: CCN(CC)Cc1ccc2cc(COC(=O)Nc3ccc(C(=O)NO)cc3)ccc2c1 [givinostat]
Procedure, shortened: as §1

[10] = compound: CCN(CCCOc1ccc2c(Nc3cc(CC(=O)Nc4cccc(F)c4)[nH]n3)ncnc2c1)CCOP(=O)(O)O [barasertib]
Procedure, shortened: as §1

[11] = compound: CC[C@@H]1C(=O)N(C)c2cnc(Nc3ccc(C(=O)NC4CCN(C)CC4)cc3OC)nc2N1C1CCCC1
Procedure, shortened: as §1

[12] = compound: CC[C@@H]1C(=O)N(C)c2cnc(Nc3ccc(C(=O)N[C@H]4CC[C@H](N5CCN(CC6CC6)CC5)CC4)cc3OC)nc2N1C(C)C [volasertib]
Procedure, shortened: as §1

[13] = compound: CC[C@H](C)N1C=C(C2=C(C=C(C=C21)C3=CN=C(C=C3)N4CCNCC4)C(=O)NCC5=C(C=C(NC5=O)C)C)C
Procedure, shortened: as §1

[14] = compound: CC[C@H](C)[C@@H](C(=O)N[C@@H]([C@@H](C)O)C(=O)N[C@@H](CC(C)C)C(=O)[C@]1(CO1)C)NC(=O)[C@H]([C@@H](C)CC)N(C)C(=O)C [epoxomicin]
Procedure, shortened: as §1

[15] = compound: CCn1c(C(=O)N(C2CC2)C2CC2)cc2c3c(ncn3C)c(Nc3cc(C)n(C)n3)nc21
Procedure, shortened: as §1

[16] = compound: CCn1cc(-c2ccnc3[nH]c(-c4cccc(CN(C)C)c4)cc23)c(-c2ccc(NC(=O)N(C)C)cc2)n1
Procedure, shortened: as §1

[17] = compound: CN(C)CC(=O)Nc1ccc2[nH]c(=O)c3ccccc3c2c1
Procedure, shortened: as §1

[18] = compound: CN(CCOC1=CC=C(C=C1)C[C@H]2C(=O)NC(=O)S2)C3=CC=CC=N3 (racemic) [rosiglitazone]
Procedure, shortened: as §1

[19] = compound: CN1C2=C(C3=C1C(=O)N(N=C3)CC4=CC(=CC=C4)N)SC(=C2)S(=O)C
Procedure, shortened: as §1

[20] = compound: CN1CCC(CNc2ccc3ncc(-c4cccc(OC(F)(F)F)c4)n3n2)CC1
Procedure, shortened: as §1

Measured: log2 fold change

XPOT (UniProt O43592)
inactive: [1] 0.018 | [2] -0.031 | [3] 0.023 | [4] 0.029 | [5] -0.012 | [6] 0.039 | [7] 0.128 | [8] 0.014 | [9] 0.007 | [10] 0.08 | [13] 0.04 | [14] -0.033 | [15] 0 | [16] 0.021 | [17] 0.058 | [18] 0.059 | [19] -0.028 | [20] -0.16
active: [11] -0.363 | [12] -0.855

UBE2E3 (UniProt Q969T4)
inactive: [1] 0.028 | [2] -0.059 | [3] 0.053 | [4] 0.08 | [5] -0.098 | [6] -0.013 | [7] 0.08 | [8] 0.022 | [9] 0.116 | [10] 0.013 | [11] -0.124 | [13] -0.008 | [14] -0.052 | [15] 0.051 | [16] -0.11 | [17] 0.022 | [18] 0.059 | [19] -0.005 | [20] -0.24
active: [12] -0.377

VPS33A (UniProt Q96AX1)
Chain of UniProt Q96AX1 (Q96AX1 whole entry, looked up): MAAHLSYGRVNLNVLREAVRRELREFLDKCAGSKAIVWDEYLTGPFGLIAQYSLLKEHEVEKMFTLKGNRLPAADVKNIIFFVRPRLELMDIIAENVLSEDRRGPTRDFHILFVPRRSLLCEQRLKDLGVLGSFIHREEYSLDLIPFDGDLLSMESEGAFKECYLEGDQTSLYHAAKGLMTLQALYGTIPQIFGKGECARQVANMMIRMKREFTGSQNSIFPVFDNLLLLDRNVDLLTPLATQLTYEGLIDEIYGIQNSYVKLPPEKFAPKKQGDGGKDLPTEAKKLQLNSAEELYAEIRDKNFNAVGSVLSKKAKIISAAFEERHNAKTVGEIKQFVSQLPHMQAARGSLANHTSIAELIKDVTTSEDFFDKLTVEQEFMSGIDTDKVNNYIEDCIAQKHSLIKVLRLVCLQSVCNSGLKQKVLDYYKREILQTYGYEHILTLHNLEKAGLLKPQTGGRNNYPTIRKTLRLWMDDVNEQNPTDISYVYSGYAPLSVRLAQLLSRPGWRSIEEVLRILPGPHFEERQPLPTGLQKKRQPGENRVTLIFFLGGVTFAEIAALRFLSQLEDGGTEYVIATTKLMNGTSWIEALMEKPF
inactive: [1] -0.013 | [2] -0.074 | [3] -0.016 | [4] -0.021 | [5] -0.024 | [6] 0.003 | [7] 0.036 | [8] 0.04 | [9] 0.058 | [10] 0.068 | [11] -0.224 | [13] 0.043 | [14] 0.039 | [15] -0.031 | [16] -0.004 | [17] 0.059 | [18] 0.062 | [19] 0.035 | [20] -0.208
active: [12] -0.359

WDR4 (UniProt P57081)
Chain of UniProt P57081 (P57081 whole entry, looked up): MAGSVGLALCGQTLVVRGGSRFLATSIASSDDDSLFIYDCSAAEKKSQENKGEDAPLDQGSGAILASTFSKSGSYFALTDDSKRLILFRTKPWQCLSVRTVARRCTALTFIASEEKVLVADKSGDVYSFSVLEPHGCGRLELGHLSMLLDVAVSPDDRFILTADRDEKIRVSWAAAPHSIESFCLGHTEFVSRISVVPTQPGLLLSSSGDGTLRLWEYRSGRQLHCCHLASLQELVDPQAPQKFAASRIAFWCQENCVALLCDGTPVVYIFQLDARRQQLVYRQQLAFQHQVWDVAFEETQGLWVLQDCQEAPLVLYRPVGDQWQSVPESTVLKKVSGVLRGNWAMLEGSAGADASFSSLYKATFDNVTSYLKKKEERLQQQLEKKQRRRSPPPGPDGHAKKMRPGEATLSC
inactive: [1] -0.112 | [2] -0.055 | [3] 0.173 | [4] 0.104 | [5] 0.048 | [6] -0.004 | [8] -0.013 | [9] -0.026 | [10] -0.023 | [11] -0.031 | [12] -0.072 | [13] 0.025 | [14] 0.074 | [15] -0.03 | [16] -0.06 | [17] 0.022 | [18] 0.177 | [19] -0.08 | [20] -0.114
active: [7] 0.26

TXNL1 (UniProt O43396)
Chain of UniProt O43396 (O43396 whole entry, looked up): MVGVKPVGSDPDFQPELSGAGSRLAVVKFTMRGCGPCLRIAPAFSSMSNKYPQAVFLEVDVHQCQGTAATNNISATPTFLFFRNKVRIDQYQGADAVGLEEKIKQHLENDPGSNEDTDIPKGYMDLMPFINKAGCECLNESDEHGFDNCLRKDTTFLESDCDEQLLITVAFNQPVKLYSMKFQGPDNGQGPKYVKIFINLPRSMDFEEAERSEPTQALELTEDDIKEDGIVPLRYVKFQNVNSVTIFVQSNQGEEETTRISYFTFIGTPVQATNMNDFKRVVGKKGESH
inactive: [1] 0.02 | [2] -0.105 | [3] 0.007 | [4] 0.098 | [5] 0.117 | [6] 0.037 | [7] 0.079 | [8] 0.015 | [9] 0.114 | [10] 0.045 | [11] -0.104 | [12] -0.163 | [13] 0.044 | [15] -0.018 | [16] -0.031 | [17] 0.027 | [18] 0.01 | [19] -0.018 | [20] 0.011
active: [14] 0.295

UGDH (UniProt O60701)
inactive: [1] 0.039 | [2] -0.005 | [3] 0.028 | [4] 0.083 | [5] -0.064 | [6] 0.043 | [7] 0.102 | [8] -0.097 | [9] 0.031 | [10] 0.079 | [11] -0.041 | [12] -0.128 | [13] 0.11 | [14] 0.064 | [15] -0.076 | [16] 0.031 | [17] 0.05 | [18] -0.034 | [19] -0.113 | [20] -0.106

TRAM1 (UniProt Q15629)
active: [20] -0.759
inactive: [1] 0.024 | [2] -0.063 | [3] -0.006 | [4] 0.048 | [5] 0.005 | [6] 0.027 | [7] 0.02 | [8] -0.101 | [9] 0.028 | [10] 0.015 | [11] -0.216 | [12] -0.161 | [13] 0.031 | [14] 0.008 | [15] -0.004 | [16] 0.066 | [17] 0.062 | [18] 0.095 | [19] -0.001

XPNPEP1 isoform 3 (UniProt Q9NQW7)
Chain of UniProt Q9NQW7 (Q9NQW7 whole entry, looked up): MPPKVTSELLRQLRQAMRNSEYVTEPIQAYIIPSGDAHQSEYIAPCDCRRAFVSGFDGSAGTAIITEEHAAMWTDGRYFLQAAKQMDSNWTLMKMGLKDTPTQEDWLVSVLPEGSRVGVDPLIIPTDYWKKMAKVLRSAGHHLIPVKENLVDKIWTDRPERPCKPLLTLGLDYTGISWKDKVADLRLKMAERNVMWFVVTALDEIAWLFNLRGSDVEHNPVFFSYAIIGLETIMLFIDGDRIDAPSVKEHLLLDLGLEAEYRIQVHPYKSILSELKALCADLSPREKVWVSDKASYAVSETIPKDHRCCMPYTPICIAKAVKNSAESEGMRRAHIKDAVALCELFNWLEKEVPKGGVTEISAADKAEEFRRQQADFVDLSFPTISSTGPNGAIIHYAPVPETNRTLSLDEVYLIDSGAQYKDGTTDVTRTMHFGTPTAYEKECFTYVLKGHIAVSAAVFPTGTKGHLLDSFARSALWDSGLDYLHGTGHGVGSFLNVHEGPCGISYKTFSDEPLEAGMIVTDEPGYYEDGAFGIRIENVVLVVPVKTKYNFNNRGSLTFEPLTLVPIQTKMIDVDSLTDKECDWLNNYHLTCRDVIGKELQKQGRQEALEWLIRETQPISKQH
inactive: [1] 0.014 | [2] -0.024 | [3] 0.023 | [4] 0.036 | [5] -0.014 | [6] 0 | [7] 0.021 | [8] -0.01 | [9] 0.042 | [10] 0.016 | [11] 0.027 | [12] 0.049 | [13] 0.018 | [14] -0.024 | [15] 0 | [16] -0.043 | [17] 0.051 | [18] 0.028 | [19] -0.064 | [20] -0.076

TMTC3 (UniProt Q6ZXV5)
Chain of UniProt Q6ZXV5 (Q6ZXV5 whole entry, looked up): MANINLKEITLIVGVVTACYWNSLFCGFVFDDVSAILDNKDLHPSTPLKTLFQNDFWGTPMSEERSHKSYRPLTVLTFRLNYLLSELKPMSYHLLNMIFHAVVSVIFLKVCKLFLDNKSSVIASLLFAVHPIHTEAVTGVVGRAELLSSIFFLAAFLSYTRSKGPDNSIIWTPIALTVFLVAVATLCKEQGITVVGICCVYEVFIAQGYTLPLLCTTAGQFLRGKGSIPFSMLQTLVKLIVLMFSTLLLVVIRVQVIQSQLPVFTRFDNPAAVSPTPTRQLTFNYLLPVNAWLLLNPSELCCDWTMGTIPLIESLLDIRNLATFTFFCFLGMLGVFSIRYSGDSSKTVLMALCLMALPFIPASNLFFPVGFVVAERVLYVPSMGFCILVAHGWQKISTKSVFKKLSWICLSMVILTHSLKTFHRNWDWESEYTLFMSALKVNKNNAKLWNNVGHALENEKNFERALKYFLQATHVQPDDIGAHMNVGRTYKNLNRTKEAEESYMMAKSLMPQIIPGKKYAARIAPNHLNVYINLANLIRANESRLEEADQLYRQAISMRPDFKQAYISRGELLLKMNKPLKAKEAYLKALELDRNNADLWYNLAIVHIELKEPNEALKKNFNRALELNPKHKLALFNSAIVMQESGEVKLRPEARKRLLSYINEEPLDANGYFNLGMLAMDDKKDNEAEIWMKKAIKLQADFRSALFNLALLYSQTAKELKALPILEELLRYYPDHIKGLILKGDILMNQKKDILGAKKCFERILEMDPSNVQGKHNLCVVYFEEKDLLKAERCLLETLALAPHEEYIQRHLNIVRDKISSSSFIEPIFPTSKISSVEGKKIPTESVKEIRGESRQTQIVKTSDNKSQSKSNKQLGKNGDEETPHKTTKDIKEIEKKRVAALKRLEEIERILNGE
inactive: [1] -0.05 | [2] -0.009 | [3] 0.019 | [4] 0.007 | [5] 0.067 | [6] -0.052 | [7] 0.013 | [8] -0.013 | [9] -0.032 | [10] 0.032 | [11] -0.074 | [12] -0.118 | [13] 0.023 | [14] 0.001 | [15] 0.001 | [16] 0.038 | [17] -0.045 | [18] 0.03 | [19] -0.014 | [20] -0.034

VPS28 (UniProt Q9UK41)
Chain of UniProt Q9UK41 (Q9UK41 whole entry, looked up): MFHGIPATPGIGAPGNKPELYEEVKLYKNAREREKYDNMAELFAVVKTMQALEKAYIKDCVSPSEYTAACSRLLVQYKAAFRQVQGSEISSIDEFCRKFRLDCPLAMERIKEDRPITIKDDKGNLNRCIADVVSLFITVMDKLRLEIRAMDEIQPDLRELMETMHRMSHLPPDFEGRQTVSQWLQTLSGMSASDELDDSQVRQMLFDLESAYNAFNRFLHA
inactive: [1] 0.029 | [2] -0.044 | [3] 0.055 | [4] 0.004 | [5] -0.018 | [6] 0.041 | [7] -0.008 | [8] -0.074 | [9] -0.024 | [10] 0.061 | [11] -0.057 | [13] 0.032 | [14] 0.09 | [15] 0.001 | [16] -0.048 | [17] 0.011 | [18] 0.102 | [19] -0.038 | [20] -0.139
active: [12] -0.3

TNFRSF10A (UniProt O00220)
inactive: [1] 0.006 | [2] 0.035 | [3] 0.016 | [4] -0.015 | [5] 0.089 | [6] -0.073 | [7] -0.044 | [8] 0.004 | [9] -0.042 | [10] 0.016 | [11] 0.046 | [12] 0.001 | [13] -0.02 | [14] -0.047 | [15] -0.037 | [16] -0.104 | [17] -0.123 | [18] -0.053 | [19] -0.02 | [20] -0.007

XRCC6 (UniProt P12956)
Chain of UniProt P12956 (P12956 whole entry, looked up): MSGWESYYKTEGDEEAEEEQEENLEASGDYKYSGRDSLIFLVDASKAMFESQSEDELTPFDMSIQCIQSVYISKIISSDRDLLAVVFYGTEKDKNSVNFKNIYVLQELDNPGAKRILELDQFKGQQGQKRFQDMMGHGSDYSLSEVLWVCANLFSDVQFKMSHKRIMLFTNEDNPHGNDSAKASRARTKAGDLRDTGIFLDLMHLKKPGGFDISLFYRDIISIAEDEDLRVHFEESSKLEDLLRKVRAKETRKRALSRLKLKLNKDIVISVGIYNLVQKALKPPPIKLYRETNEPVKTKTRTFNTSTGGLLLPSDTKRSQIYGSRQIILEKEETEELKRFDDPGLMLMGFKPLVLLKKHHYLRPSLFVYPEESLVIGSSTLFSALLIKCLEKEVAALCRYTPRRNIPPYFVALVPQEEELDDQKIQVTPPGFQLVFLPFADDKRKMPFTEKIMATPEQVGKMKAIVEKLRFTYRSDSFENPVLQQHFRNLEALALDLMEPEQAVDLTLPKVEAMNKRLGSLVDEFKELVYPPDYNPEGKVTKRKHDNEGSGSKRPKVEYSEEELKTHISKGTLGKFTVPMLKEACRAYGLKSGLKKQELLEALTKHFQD
active: [12] -0.515
inactive: [1] 0.046 | [2] -0.051 | [3] 0.022 | [4] 0.033 | [5] -0.023 | [6] 0.059 | [7] 0.138 | [8] 0.025 | [9] 0.116 | [10] 0.086 | [11] -0.205 | [13] 0.095 | [14] 0.072 | [15] -0.032 | [16] 0.008 | [17] 0.071 | [18] 0.07 | [19] -0.014 | [20] -0.172

XPO6 (UniProt Q96QU8)
active: [5] 0.767 | [12] -0.536
inactive: [1] 0.008 | [2] -0.221 | [3] 0.041 | [4] -0.369 | [6] 0.082 | [7] 0.13 | [8] 0.028 | [9] 0.068 | [10] -0.003 | [11] -0.054 | [13] -0.017 | [14] -0.249 | [15] -0.011 | [16] 0.174 | [17] 0.065 | [18] 0 | [19] 0.018 | [20] -0.134

UBE3D (UniProt Q7Z6J8)
Chain of UniProt Q7Z6J8 (Q7Z6J8 whole entry, looked up): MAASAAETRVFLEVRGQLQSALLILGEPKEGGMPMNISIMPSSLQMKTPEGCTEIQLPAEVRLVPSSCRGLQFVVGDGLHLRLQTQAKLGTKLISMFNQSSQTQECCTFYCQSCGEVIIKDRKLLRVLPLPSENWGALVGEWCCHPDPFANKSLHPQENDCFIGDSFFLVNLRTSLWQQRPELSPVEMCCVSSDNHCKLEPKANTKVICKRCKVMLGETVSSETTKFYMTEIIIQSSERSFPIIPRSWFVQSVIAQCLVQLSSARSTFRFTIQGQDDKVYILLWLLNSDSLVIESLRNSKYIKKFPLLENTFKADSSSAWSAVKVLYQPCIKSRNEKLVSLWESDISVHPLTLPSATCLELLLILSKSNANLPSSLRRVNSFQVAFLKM
inactive: [1] -0.036 | [2] 0.036 | [3] -0.049 | [4] 0.01 | [5] -0.016 | [6] 0.014 | [7] 0.04 | [8] 0.006 | [9] -0.075 | [10] 0.018 | [11] -0.033 | [12] -0.053 | [13] 0.012 | [14] 0.031 | [15] 0.063 | [16] -0.023 | [17] -0.004 | [18] 0.003 | [19] -0.051 | [20] -0.016

TNPO2 (UniProt O14787)
Chain of UniProt O14787 (O14787 whole entry, looked up): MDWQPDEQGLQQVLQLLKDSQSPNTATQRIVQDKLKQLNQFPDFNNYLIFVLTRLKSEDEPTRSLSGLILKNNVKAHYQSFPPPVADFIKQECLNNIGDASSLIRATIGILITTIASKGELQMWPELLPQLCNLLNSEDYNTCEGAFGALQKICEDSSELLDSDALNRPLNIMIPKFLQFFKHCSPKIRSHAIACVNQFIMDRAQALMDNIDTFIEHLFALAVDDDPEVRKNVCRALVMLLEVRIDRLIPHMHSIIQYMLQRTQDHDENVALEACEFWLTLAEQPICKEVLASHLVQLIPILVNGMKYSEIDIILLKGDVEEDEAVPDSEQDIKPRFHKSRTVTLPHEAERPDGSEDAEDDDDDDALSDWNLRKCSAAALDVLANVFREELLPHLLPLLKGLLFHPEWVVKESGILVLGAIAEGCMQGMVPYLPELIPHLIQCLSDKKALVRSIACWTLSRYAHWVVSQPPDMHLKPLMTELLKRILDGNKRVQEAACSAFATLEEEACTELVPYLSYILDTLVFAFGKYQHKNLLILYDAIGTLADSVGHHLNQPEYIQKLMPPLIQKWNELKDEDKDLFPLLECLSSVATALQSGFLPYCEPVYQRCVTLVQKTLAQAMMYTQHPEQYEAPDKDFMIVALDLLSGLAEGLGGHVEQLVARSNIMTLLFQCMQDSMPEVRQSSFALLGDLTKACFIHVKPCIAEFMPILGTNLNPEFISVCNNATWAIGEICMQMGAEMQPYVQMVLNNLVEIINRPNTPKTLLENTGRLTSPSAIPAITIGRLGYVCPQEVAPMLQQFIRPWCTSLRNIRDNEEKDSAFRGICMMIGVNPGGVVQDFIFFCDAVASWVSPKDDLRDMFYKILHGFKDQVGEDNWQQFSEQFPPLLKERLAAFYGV
active: [12] -0.36
inactive: [1] 0.052 | [2] -0.01 | [3] 0.073 | [4] 0.015 | [5] 0.021 | [6] 0.061 | [7] 0.11 | [8] 0.007 | [9] 0.083 | [10] 0.054 | [11] -0.176 | [13] 0.106 | [14] 0.029 | [15] -0.031 | [16] -0.027 | [17] 0.111 | [18] 0.068 | [19] 0.016 | [20] 0.06

TTI1 (UniProt O43156)
inactive: [1] 0.147 | [2] -0.027 | [3] 0.086 | [4] -0.026 | [5] 0.02 | [6] 0.082 | [7] 0.095 | [8] -0.016 | [9] 0.135 | [10] 0.068 | [11] -0.208 | [13] 0.08 | [14] -0.024 | [15] -0.083 | [16] -0.038 | [17] 0.048 | [18] 0.04 | [19] 0.134 | [20] -0.134
active: [12] -0.431
